Reference: publication PMC7862700, “An all-to-all approach to the identification of sequence-specific readers for epigenetic DNA modifications on cytosine”

Tests used:
Assay in all cases: DAPPL (digital affinity profiling via proximity ligation, sequencing); 10 mM Tris-HCl pH 7.5, 50 mM NaCl, 1 mM DTT, 4% glycerol, room temperature, 30 min; GST-TFs on glutathione beads, 16-mer random dsDNA library, 0.1% formaldehyde crosslink after washing; high values mean tight binding
FLI1 = molecular target: T1, FLI1 (Homo sapiens, UniProt Q01543 1-452); settings: protein: recombinant; tags: N-terminal GST; dsDNA, one strand shown
T1 sequence: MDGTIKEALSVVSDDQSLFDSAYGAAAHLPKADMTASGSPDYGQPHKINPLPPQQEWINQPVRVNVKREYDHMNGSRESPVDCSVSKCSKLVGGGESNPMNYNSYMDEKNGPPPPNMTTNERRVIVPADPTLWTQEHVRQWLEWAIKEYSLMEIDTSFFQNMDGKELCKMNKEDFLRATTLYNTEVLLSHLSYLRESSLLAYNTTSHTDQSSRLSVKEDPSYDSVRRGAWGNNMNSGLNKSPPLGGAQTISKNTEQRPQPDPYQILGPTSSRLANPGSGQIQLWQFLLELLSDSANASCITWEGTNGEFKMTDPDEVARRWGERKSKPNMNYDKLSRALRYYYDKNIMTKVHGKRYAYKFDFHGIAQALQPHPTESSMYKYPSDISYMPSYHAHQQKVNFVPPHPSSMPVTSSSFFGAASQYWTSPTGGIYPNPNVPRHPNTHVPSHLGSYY
Outline: (§1)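 Pools of DNA-barcoded human transcription factors, expressed in yeast as GST fusions on glutathione beads and combined with a tag-only sample, were incubated with 200 nmole of a 16-mer random double-stranded DNA library. Incubation took 30 min at room temperature in Tris/NaCl/DTT/glycerol buffer and was followed by washing, 0.1% formaldehyde crosslinking, proximity ligation (BsaI/T4 ligase, 1 h, 37 °C), PCR amplification and sequencing on an Illumina NextSeq500. Binding signal is the ratio of a hexamer's read frequency for a factor to its frequency for the tag-only sample.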

ELK1 = molecular target: T2, ELK1 (Homo sapiens, UniProt P19419 1-428); settings: protein: recombinant; tags: N-terminal GST; dsDNA, one strand shown
T2 sequence: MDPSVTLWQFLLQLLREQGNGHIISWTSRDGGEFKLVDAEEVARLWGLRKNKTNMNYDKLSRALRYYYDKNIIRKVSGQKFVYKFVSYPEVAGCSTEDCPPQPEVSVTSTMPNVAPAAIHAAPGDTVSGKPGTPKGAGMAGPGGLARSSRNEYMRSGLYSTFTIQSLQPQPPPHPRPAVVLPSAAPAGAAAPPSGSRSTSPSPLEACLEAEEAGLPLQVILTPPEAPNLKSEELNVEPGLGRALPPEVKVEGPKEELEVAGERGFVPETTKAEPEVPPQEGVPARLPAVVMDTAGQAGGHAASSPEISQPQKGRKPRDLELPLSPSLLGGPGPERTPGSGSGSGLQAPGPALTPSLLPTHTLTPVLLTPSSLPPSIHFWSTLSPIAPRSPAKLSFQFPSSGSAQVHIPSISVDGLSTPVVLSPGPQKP
Outline: as §1

GABPA = molecular target: T3, GABPA (Homo sapiens, UniProt Q06546 1-454); settings: protein: recombinant; tags: N-terminal GST; dsDNA, one strand shown
T3 sequence: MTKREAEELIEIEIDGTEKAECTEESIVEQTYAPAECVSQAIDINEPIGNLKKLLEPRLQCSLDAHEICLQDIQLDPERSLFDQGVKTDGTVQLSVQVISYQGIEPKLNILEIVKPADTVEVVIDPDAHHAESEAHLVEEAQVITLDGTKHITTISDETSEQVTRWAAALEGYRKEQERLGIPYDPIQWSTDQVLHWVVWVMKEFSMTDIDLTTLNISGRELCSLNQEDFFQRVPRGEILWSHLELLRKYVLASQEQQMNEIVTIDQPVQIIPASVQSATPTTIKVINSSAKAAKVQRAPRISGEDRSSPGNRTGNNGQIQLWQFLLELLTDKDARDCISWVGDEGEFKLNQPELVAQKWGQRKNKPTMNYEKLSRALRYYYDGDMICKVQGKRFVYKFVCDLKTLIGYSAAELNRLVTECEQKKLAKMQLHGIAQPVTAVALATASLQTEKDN
Outline: as §1

ERG = molecular target: T4, ERG (Homo sapiens, UniProt P11308 1-479); settings: protein: recombinant; tags: N-terminal GST; dsDNA, one strand shown
T4 sequence: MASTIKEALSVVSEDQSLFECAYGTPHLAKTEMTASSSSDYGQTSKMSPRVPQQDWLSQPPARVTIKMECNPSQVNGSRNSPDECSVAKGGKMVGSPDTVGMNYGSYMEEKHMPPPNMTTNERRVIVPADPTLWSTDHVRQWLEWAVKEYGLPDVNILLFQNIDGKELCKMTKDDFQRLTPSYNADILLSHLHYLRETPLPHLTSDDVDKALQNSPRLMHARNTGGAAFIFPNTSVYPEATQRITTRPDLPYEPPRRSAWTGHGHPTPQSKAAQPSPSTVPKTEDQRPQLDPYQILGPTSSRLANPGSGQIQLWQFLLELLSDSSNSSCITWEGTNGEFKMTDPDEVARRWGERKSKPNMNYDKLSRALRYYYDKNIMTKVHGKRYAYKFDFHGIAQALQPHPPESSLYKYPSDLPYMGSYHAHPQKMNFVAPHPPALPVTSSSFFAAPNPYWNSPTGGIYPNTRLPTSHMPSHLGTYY
Outline: as §1

ELF1 = ELF1 (Homo sapiens, UniProt P32519 1-619); settings: protein: recombinant; tags: N-terminal GST; dsDNA, one strand shown
ELF1, sequence (P32519 whole entry): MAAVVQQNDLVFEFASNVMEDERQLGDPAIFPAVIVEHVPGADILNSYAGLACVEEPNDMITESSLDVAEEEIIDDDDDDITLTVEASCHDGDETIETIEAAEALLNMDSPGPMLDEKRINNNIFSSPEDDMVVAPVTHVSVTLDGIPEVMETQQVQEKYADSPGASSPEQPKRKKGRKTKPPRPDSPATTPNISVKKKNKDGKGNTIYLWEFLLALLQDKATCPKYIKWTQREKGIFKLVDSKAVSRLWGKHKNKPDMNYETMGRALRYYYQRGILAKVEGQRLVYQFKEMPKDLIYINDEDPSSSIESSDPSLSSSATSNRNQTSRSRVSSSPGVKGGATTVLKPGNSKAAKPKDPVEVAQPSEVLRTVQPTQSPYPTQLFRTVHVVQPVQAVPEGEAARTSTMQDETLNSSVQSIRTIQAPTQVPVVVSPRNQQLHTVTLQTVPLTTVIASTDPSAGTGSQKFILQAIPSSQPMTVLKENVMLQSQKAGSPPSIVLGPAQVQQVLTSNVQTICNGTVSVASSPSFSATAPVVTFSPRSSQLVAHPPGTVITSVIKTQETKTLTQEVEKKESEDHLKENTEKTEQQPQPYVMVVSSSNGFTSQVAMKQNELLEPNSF
Outline: as §1

EHF = molecular target: T5, EHF (Homo sapiens, UniProt Q9NZC4 1-300); settings: protein: recombinant; tags: N-terminal GST; dsDNA, one strand shown
T5 sequence: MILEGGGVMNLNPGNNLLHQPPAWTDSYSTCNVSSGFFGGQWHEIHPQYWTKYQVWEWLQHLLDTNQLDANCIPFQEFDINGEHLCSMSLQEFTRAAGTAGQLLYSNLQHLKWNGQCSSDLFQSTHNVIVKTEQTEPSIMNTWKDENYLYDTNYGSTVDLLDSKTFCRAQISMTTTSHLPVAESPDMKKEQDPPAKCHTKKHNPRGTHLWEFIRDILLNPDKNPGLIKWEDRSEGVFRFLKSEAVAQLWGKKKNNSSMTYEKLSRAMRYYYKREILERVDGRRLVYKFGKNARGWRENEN
Outline: as §1

SPI1 = SPI1 (Homo sapiens, UniProt P17947 1-270); settings: protein: recombinant; tags: N-terminal GST; dsDNA, one strand shown
Outline: as §1

SPIB = SPIB (Homo sapiens, UniProt Q01892 1-262); settings: protein: recombinant; tags: N-terminal GST; dsDNA, one strand shown
SPIB, sequence (Q01892 whole entry): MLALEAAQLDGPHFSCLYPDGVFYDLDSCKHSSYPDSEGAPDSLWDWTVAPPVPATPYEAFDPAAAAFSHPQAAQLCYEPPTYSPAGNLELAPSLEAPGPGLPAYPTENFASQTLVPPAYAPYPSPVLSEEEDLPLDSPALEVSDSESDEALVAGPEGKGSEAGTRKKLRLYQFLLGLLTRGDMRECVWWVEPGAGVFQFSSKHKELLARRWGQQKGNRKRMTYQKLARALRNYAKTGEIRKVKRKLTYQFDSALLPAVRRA
Outline: as §1

ELK3 = molecular target: T6, ELK3 (Homo sapiens, UniProt P41970 1-407); settings: protein: recombinant; tags: N-terminal GST; dsDNA, one strand shown
T6 sequence: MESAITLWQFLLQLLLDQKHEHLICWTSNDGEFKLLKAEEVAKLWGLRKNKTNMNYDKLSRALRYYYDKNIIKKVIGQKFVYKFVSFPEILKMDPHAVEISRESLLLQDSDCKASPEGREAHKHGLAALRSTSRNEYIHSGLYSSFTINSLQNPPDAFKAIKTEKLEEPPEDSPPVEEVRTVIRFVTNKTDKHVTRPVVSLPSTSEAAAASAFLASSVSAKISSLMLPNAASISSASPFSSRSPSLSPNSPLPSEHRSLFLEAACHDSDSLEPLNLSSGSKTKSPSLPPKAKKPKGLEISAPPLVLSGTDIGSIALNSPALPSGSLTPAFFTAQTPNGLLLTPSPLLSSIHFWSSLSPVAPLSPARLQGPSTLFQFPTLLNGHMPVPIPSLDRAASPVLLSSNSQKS
Outline: as §1

FEV = molecular target: T7, FEV (Homo sapiens, UniProt Q99581 1-238); settings: protein: recombinant; tags: N-terminal GST; dsDNA, one strand shown
T7 sequence: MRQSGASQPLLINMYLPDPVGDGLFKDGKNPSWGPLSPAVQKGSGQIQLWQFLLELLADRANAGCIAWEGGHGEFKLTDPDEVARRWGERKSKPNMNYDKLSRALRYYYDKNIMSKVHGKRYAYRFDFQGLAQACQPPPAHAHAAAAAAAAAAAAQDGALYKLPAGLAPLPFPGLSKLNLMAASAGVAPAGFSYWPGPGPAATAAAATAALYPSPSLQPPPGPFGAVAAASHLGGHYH
Outline: as §1

ETV5 = ETV5 (Homo sapiens, UniProt P41161 1-510); settings: protein: recombinant; tags: N-terminal GST; dsDNA, one strand shown
ETV5, sequence (P41161 whole entry): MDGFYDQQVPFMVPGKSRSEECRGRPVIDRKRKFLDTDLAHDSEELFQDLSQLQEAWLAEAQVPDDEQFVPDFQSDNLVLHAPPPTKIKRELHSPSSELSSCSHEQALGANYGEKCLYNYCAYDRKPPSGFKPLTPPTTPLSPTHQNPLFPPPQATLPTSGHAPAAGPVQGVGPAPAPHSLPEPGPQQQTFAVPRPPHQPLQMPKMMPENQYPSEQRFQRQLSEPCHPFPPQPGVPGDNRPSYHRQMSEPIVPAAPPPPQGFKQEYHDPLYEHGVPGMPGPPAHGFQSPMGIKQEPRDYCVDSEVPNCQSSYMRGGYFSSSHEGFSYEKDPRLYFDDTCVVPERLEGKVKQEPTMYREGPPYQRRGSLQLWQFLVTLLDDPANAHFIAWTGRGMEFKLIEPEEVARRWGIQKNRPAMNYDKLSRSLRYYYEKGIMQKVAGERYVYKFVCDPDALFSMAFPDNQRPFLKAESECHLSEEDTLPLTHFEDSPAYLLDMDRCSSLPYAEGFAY
Outline: as §1

HSF1 = HSF1 (Homo sapiens, UniProt Q00613 1-529); settings: protein: recombinant; tags: N-terminal GST; chain copies: 3; dsDNA, one strand shown
HSF1, sequence (Q00613 whole entry): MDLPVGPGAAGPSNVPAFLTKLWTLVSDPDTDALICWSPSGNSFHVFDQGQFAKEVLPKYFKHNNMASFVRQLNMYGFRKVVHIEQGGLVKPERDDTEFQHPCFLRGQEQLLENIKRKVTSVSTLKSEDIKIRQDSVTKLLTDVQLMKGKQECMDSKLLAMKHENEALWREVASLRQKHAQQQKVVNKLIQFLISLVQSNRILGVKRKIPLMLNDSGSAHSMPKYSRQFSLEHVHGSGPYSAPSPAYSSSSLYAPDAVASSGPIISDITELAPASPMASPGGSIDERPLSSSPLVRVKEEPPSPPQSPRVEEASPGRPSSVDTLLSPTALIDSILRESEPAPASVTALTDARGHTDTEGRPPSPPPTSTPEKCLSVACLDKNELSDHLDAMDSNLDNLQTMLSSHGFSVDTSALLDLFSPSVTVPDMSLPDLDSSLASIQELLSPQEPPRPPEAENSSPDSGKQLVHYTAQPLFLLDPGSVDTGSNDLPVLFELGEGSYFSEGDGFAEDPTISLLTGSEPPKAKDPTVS
Outline: as §1

SPIC = molecular target: T8, SPIC (Homo sapiens, UniProt Q8N5J4 1-248); settings: protein: recombinant; tags: N-terminal GST; dsDNA, one strand shown
T8 sequence: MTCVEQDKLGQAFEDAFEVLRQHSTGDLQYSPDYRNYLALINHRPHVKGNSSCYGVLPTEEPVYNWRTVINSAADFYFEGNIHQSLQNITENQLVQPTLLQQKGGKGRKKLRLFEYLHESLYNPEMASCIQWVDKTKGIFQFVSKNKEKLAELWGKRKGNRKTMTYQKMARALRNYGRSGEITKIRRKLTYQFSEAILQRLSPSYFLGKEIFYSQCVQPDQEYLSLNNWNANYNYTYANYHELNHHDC
Outline: as §1

ELF4 = ELF4 (Homo sapiens, UniProt Q99607 1-663); settings: protein: recombinant; tags: N-terminal GST; dsDNA, one strand shown
ELF4, sequence (Q99607 whole entry): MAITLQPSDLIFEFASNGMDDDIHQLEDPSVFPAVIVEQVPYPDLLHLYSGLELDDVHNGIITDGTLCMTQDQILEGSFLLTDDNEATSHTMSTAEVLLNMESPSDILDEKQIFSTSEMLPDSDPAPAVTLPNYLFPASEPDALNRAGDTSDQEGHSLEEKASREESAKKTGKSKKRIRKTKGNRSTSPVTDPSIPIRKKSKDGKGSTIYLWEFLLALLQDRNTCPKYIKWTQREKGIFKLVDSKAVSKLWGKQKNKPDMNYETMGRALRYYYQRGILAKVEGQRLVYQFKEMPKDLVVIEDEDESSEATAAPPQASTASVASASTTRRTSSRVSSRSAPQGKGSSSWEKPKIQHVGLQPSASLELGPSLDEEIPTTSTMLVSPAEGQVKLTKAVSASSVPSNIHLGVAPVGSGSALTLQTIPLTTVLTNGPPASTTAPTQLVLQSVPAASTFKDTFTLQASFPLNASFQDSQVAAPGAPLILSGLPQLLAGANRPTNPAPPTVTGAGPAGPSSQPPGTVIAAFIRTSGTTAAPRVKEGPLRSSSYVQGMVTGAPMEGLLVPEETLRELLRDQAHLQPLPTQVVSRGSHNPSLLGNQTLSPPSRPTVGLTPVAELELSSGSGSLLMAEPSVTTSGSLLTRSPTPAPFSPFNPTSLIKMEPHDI
Outline: as §1

ELK4 = molecular target: T9, ELK4 (Homo sapiens, UniProt P28324-2 1-405); settings: protein: recombinant; tags: N-terminal GST; dsDNA, one strand shown
T9 sequence: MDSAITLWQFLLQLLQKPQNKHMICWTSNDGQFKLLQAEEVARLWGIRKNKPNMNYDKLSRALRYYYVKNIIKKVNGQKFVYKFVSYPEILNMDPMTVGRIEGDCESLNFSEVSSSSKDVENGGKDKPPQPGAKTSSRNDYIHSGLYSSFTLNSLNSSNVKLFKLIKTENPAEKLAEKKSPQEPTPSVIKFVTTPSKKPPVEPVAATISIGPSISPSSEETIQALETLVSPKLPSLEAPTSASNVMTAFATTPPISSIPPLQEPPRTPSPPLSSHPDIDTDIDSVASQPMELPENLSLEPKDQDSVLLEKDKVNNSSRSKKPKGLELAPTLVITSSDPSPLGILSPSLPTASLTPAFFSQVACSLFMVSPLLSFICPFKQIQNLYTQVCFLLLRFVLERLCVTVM
Outline: as §1

ETV2 = molecular target: T10, ETV2 (Homo sapiens, UniProt O00321 1-342); settings: protein: recombinant; tags: N-terminal GST; dsDNA, one strand shown
T10 sequence: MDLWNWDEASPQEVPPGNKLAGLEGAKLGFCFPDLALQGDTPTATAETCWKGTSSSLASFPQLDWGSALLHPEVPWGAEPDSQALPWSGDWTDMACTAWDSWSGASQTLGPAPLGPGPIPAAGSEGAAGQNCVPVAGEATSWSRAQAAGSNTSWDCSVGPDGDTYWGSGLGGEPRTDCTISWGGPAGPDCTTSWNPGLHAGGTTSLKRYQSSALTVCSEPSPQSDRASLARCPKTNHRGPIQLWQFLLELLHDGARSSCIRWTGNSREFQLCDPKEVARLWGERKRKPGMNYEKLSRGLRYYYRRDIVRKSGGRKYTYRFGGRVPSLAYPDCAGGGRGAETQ
Outline: as §1

ELF3 = molecular target: T11, ELF3 (Homo sapiens, UniProt P78545 1-371); settings: protein: recombinant; tags: N-terminal GST; dsDNA, one strand shown
T11 sequence: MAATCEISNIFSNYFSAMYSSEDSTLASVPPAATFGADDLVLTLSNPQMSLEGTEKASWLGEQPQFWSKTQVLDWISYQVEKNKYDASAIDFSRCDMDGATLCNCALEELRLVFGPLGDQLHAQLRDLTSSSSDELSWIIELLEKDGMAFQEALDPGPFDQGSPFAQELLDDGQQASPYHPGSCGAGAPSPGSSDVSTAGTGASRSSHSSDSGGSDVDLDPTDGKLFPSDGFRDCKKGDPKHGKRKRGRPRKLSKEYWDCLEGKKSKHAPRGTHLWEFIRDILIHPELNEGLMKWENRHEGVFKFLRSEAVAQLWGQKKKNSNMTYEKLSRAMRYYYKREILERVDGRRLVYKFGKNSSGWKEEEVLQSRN
Outline: as §1

CRX = CRX (Homo sapiens, UniProt O43186 1-299); settings: protein: recombinant; tags: N-terminal GST; dsDNA, one strand shown
CRX, sequence (O43186 whole entry): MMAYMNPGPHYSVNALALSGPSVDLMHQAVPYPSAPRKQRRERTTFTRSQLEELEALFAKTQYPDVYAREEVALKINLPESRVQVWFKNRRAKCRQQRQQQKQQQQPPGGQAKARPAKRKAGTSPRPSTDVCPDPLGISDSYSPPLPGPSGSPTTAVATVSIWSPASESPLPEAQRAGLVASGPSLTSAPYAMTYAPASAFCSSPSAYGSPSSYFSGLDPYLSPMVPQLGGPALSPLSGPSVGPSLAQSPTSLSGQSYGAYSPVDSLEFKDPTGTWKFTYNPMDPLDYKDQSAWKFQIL
Outline: as §1

ETV1 = ETV1 (Homo sapiens, UniProt P50549 1-477); settings: protein: recombinant; tags: N-terminal GST; dsDNA, one strand shown
ETV1, sequence (P50549 whole entry): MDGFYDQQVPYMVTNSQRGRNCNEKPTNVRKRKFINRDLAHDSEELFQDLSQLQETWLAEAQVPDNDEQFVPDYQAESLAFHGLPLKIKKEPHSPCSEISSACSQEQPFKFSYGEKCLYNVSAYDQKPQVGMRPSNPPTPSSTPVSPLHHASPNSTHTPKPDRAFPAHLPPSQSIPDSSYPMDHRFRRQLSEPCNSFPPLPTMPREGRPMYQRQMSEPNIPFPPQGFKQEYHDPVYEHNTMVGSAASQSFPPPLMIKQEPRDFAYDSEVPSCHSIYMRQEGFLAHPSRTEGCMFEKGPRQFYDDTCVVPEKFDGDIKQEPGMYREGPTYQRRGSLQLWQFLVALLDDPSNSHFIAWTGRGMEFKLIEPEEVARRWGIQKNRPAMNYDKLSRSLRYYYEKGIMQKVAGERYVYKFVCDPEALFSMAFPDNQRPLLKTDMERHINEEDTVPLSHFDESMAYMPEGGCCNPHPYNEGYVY
Outline: as §1

Q: CAAAAC was tested. Which binding signal (FLI1) did it give?
A: 1.19 fold enrichment (6-mer frequency, TF over GST control)

Q: And the binding signal (ELK1)?
A: 1.27 fold enrichment (6-mer frequency, TF over GST control)

Q: And the binding signal (GABPA)?
A: 1.3 fold enrichment (6-mer frequency, TF over GST control)

Q: What about the binding signal (ERG) of the same sequence?
A: 1.23 fold enrichment (6-mer frequency, TF over GST control)

Q: And the binding signal (ELF1)?
A: 1.28 fold enrichment (6-mer frequency, TF over GST control)

Q: And the binding signal (EHF)?
A: 1.26 fold enrichment (6-mer frequency, TF over GST control)

Q: And the binding signal (SPI1)?
A: 1.38 fold enrichment (6-mer frequency, TF over GST control)

Q: And the binding signal (SPIB)?
A: 1.23 fold enrichment (6-mer frequency, TF over GST control)

Q: What about the binding signal (ELK3) of the same sequence?
A: 1.21 fold enrichment (6-mer frequency, TF over GST control)

Q: What about the binding signal (FEV) of the same sequence?
A: 1.3 fold enrichment (6-mer frequency, TF over GST control)

Q: What about the binding signal (ETV5) of the same sequence?
A: 1.26 fold enrichment (6-mer frequency, TF over GST control)

Q: What about the binding signal (HSF1) of the same sequence?
A: 1.05 fold enrichment (6-mer frequency, TF over GST control)

Q: What about the binding signal (SPIC) of the same sequence?
A: 1.23 fold enrichment (6-mer frequency, TF over GST control)

Q: And the binding signal (ELF4)?
A: 1.34 fold enrichment (6-mer frequency, TF over GST control)

Q: And the binding signal (ELK4)?
A: 1.28 fold enrichment (6-mer frequency, TF over GST control)

Q: What about the binding signal (ETV2) of the same sequence?
A: 1.24 fold enrichment (6-mer frequency, TF over GST control)

Q: What about the binding signal (ELF3) of the same sequence?
A: 1.28 fold enrichment (6-mer frequency, TF over GST control)

Q: What about the binding signal (CRX) of the same sequence?
A: 1.02 fold enrichment (6-mer frequency, TF over GST control)

Q: What about the binding signal (ETV1) of the same sequence?
A: 1.2 fold enrichment (6-mer frequency, TF over GST control)
